TR SRC2 fluor cs – Texas Red fluorescence interference in TRb-SRC2 counter-screen; TRb/SRC2 Texas Red total fluorescence interference; Potency, µM (titrated, usually from 106 µM), inactives show top-dose fluorescence change, negative = quenching; 280,000 tested, 0.29% active; active means well fitted curve in either direction with a large enough effect; inconclusive means small, poorly fitted or top-dose-only effect; further: potency means the concentration at half of the fitted maximal effect; on the % scale 0 is the no-effect control and ±100 the full control effect
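Human TRβ ligand-binding domain (0.6 uM) and Texas Red SRC2 peptide (20 nM) in Tris buffer with 1 uM T3 and 5% DMSO were incubated with pinned compound for 5 hr at ambient temperature. Total fluorescence was computed as S + 2P (555/632 nm).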
RGS12 GoLoco inh-1 – inhibitors of human Gai1-RGS12 GoLoco interaction (red fluorophore) | Potency, µM (titrated, usually from 61.6 µM), without a hit: at the highest dose activity, negative = inhibition, most hits filed as inhibitors | Gai1:RGS12 GoLoco peptide FP, rhodamine, 10 min | AID 880 | P63096 | 230,000 tested, 0.44% active; active means well fitted inhibition curve with a large enough effect, not every such curve was filed as active; inactive means no such curve, though single readings can be large or run the other way; further: potency means the concentration at half of the fitted maximal effect; on the % scale 0 is the no-effect control and ±100 the full control effect; nearly all actives have a fitted effect of over 30% in size
Target sequence (P63096 whole entry, looked up): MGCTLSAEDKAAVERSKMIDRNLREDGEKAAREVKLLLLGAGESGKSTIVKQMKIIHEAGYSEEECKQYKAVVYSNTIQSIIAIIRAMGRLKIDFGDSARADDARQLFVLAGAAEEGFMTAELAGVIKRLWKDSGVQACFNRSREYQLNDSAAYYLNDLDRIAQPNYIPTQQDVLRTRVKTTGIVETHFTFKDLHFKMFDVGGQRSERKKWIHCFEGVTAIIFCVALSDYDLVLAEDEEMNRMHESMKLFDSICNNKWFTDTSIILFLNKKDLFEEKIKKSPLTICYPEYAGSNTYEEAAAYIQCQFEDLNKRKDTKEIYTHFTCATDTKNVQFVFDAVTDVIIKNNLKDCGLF
Tau fibril FP – blocks human tau fibril formation measured by polarization. P10636. K18 P301L tau heparin fibrillization, Alexa594 FP, 6 h. Potency, µM (top dose mostly 57.7 µM), for the others: top-dose activity, negative = inhibition, actives largely listed as inhibitors. 280,000 tested, 0.39% active; further: potency means the concentration at half of the fitted maximal effect; on the % scale 0 is the no-effect control and ±100 the full control effect; nearly all actives have a fitted effect of over 55% in size
Target sequence (P10636 561-689 P618L limits assumed): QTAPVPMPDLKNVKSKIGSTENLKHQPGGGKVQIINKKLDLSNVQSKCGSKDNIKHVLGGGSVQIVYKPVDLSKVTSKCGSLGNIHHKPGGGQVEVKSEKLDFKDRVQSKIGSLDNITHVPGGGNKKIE
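Compound effects on tau fibrillization are measured by Alexa 594 fluorescence polarization (ex 555, em 632 nm). K18 P301L tau is used at 15 uM with 0.24 uM labeled tracer, and 20 uM heparin induces aggregation over 6 hr at 37 C.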
Tau fibril ThT – inhibitors of human tau fibril formation, thioflavin T binding; recombinant tau K18 P301L, heparin-induced fibrillization, ThT fluorescence; 270,000 tested, 2.1% active; Potency, µM (top dose mostly 57.4 µM), without a hit: at the top dose activity, negative = inhibition, usual class: inhibitors; P10636; further: potency means the concentration at half of the fitted maximal effect; on the % scale 0 is the no-effect control and ±100 the full control effect; nearly all actives have a fitted effect of over 55% in size
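Heparin-induced fibrillization of the P301L-mutant K18 repeat-domain fragment of human tau was followed by ThT binding in quantitative high-throughput format.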
TRb-SRC2 inh – disrupts binding of human TR beta to SRC2. 280,000 tested, 0.065% active. P10828. TRbeta-SRC2 peptide binding, fluorescence polarization; receptor liganded with 1 µM T3. AID 1469. Potency, µM (series often up to 106 µM), for the others: at the top dose activity change, negative = inhibition, most hits filed as inhibitors;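 further: potency means the concentration at half of the fitted maximal effect; plate controls were bound peptide for no effect and peptide without receptor for full effect; nearly all actives have a fitted effect of over 50% in size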
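Fluorescence polarization of 20 nM Texas Red SRC2 peptide (20-aa NR interaction domain) bound to 0.6 uM human TRb ligand-binding domain, with 1 uM T3, after 5 hr at ambient temperature; inhibition seen as decreased polarization.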
Tau fluor cs – counter-screen for tau fibril formation inhibitors; Potency, µM (top dose mostly 57.7 µM), without a hit: top-dose activity change, negative = decrease; AID 1463; 280,000 tested, 0.93% active; tau K18 P301L Alexa594 fluorescence, heparin fibrillization; further: potency means the concentration at half of the fitted maximal effect; on the % scale 0 is the no-effect control and ±100 the full control effect; nearly all actives have a fitted effect of over 55% in size
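Human tau K18 P301L (15 uM unlabeled, 0.24 uM Alexa 594-labeled) in 100 mM sodium acetate pH 7 with 20 uM heparin, 6 hr at 37 C. ThT 30 uM added, 1 hr ambient; Alexa 594 FP and total fluorescence read at 555/632 nm.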
RGS12 GoLoco inh-2 – confirmation of human RGS12 GoLoco motif inhibitors; 110 tested, 50% active; Potency, µM (titrated, usually from 57.1 µM), for inactives: at the highest dose activity, negative = inhibition, actives largely listed as inhibitors; Gai1/rhodamine-RGS12 GoLoco peptide fluorescence polarization; shares compounds with RGS12 GoLoco inh-1; AID 2390
An asterisk follows results filed as active; u = inconclusive; x = no result shown; [ ] = remark or other dose. An excerpt weighted towards active compounds, which were near 3.2% of everything screened. Unless noted, the call rests on the fitted dose curve; in most records, active means well fitted curve in the direction sought with a large enough effect; inconclusive means small, poorly fitted or top-dose-only effect, or another doubt; inactive means no such curve, though single readings can be large; an effect the other way counts as inactive or inconclusive.

SMILES	TR SRC2 fluor cs	RGS12 GoLoco inh-1	Tau fibril FP	Tau fibril ThT	TRb-SRC2 inh	Tau fluor cs	others
Cc1cccc(-c2nc(SCC(=O)Nc3ccc4c(c3)OCO4)c(-c3ccccc3)[nH]2)c1	-2.3%	x	u	u	11.2%	6.31µM*[quencher]
CCn1c2ccccc2c2nnc(N3CCN(c4cccc(Cl)c4)CC3)nc21	-14.9%	x	7.9%	u	-2.3%	17.8µM*[quencher]
CCOc1ccc(/C=C/C(=O)c2ccccc2)cc1	-2.0%	4.7%	6.2%	u	2.9%	-19.2%
Cc1ccc(-c2ccc(C3C(C#N)=C(N)Oc4n[nH]c(C)c43)o2)cc1 (configuration not stated)	-10.6%	-2.8%	-11.7%	6.31µM*	-3.7%	12.6µM*[quencher]
Cc1[nH]c2ccccc2c1Cc1nnc(SCc2ccccc2)o1	-1.7%	2.3%	u	u	4.5%	17.8µM*[quencher]
CCOc1cc(/C=C/c2ccc3cccc([N+](=O)[O-])c3n2)ccc1OCC(=O)N(C)C	-7.2%	2.3%	5.3%	7.08µM*	-15.1%	-23.5%
CC(/C=C/C=C/c1ccccc1)=N\NC(=O)c1cccnc1	-3.3%	11.3%	-0.7%	u	-4.1%	-5.9%
CCOc1ccc(N(CC(=O)N/N=C/c2ccc(OC(C)C)cc2)S(C)(=O)=O)cc1	-2.4%	10µM*	-6.7%	-8.4%	7.9%	-21.4%	RGS12 GoLoco inh-2=5.4%[0.0121 µM]
CCCc1ccc(-c2c(C)sc(N)c2C#N)cc1	-4.8%	41.5%	u	u	-5.5%	15.8µM*[quencher]
CCOC(=O)N1CCc2c(sc(NCc3cc(OC)ccc3OC)c2C(=O)Nc2cc(OC)ccc2OC)C1	398µM*[quencher]	x	2.4%	u	-21.5%	u
Cc1ccc(N2C(=O)[C@@H]3[C@H](C2=O)C2c4ccccc4C=NN2[C@@H]3C(=O)c2ccc(Cl)cc2)cc1 (some centres not stated)	-2.5%	-4.9%	-6.2%	-3.4%	-1.3%	1.0%
NC(=S)N/N=C\c1c[nH]c2ccccc12	x	6.5%[14.2 µM]	x	x	x	x
CCOc1ccc(S(=O)(=O)Nc2cccc(-c3ccc(N4CCCC4)nn3)c2)cc1	20µM*[quencher]	x	-5.7%	-8.7%	-7.3%	-27.9%
COc1ccc2c(c1)O[C@@H](c1cccc(C(F)(F)F)c1)[C@H](OC(=O)NCc1ccc3c(c1)OCO3)C2=O	-3.5%	3.2%	1.0%	-2.8%	7.9%	-13.9%
COc1ccc(CNC(=O)C2CCN(C(=O)N3CCOc4ccc(Cl)cc43)CC2)cc1	u	x	-4.4%	u	-10.8%	-16.3%
COC1=C/C(=C/c2c(O)c(C#N)c3ccccn23)C=CC1=O	0.6%	196.9%	-11.4%	14.1µM*	0.4%	-21.2%
CCOC(=O)N1CCc2c(sc(NCc3sccc3C)c2C(=O)Nc2cc(OC)ccc2OC)C1	-5.5%	x	-1.8%	u	-0.5%	u
CCOCc1cnc(C)nc1NCC(=O)c1c(C)n(C)c2ccc(OC)cc12	0.0%	5.01µM*	-8.7%	u	3.2%	-9.1%	RGS12 GoLoco inh-2=25.1µM*
CCc1ncnc2cc(OC)c(OC)cc12	-0.8%	x	x	x	6.5%	x
C[N+]1(CC2COC3(CCCCC3)O2)CCCCC1 (configuration not stated)	-4.4%	8.91µM*	4.0%	x	-3.0%	6.0%
Cc1ccc(Cl)cc1N(C)C(=O)c1cnc(N2CCOCC2)c2ccccc12	-3.1%	x	0.8%	-6.5%	-1.6%	-8.9%
Cc1n(CC(O)COC2CCCCC2)c2ccccc2[n+]1C (configuration not stated)	-1.1%	7.08µM*	4.3%	-8.7%	-17.4%	0.0%	RGS12 GoLoco inh-2=15.8µM*
CS(=O)(=O)NCCNc1ccc(C(F)(F)F)cc1[N+](=O)[O-]	0.0%	10.7%	-2.6%	-17.7%	0.8%	-2.4%
CCCOC(=O)c1cccc(NC(=O)CSc2nnc3cc(C)c4ccccc4n23)c1	2.82µM*[quencher]	x	-4.0%	2.5%	-20.3%	-3.5%
CCOC(=O)c1cccc(NC(=O)c2ccc3nc(Cc4ccccc4)oc3c2)c1	0.3%	x	u	-7.5%	9.3%	u
SMILES	TR SRC2 fluor cs	RGS12 GoLoco inh-1	Tau fibril FP	Tau fibril ThT	TRb-SRC2 inh	Tau fluor cs	others
O=C(CCCC(=O)N1CCN(c2ccc([N+](=O)[O-])cc2)CC1)c1ccccc1	-2.0%	6.0%	5.7%	2.24µM*	-1.0%	-8.4%
COC1C(OC(=O)/C=C/C=C/C=C/C=C/C(=O)O)CCC2(CO2)C1C1(C)OC1CC=C(C)C (configuration not stated)	-3.4%	6.2%	x	x	0.9%	x
O=C(O)CC/C(=C\c1ccc(Cl)c([N+](=O)[O-])c1)c1nc2ccccc2s1	-1.2%	4.8%	9.5%	11.5%	7.1%	10.4%
O=c1cc(-c2ccccc2O)oc2c(O)c(O)ccc12	-8.7%	-10.2%	12.6µM*	11.2µM*	3.1%	u
COC(=O)c1c(-c2ccc(Cl)cc2)noc1N1CCN(c2cc(C)ccc2C)CC1	-1.8%	x	-5.1%	-4.6%	-1.8%	-4.3%
C/C1=C\[C@@H](O)C(C(C)C)C(OC(=O)c2ccc(O)cc2)C/C(C)=C/CC1 (some centres not stated)	-6.4%	x	x	x	-4.9%	x
Oc1ccc(NC(=S)Nc2ccc(O)cc2)cc1	-3.7%	-19.3%	u	10µM*	u	u
COc1ccc(CNC(=O)c2ccc3nc(CCc4ccccc4)oc3c2)c(OC)c1	3.0%	x	3.1%	-13.0%	6.6%	-7.5%
CCC/C=C(\CCC)C(NS(=O)(=O)c1ccccc1)c1ccc(C(F)(F)F)cc1 (configuration not stated)	-5.6%	7.5%	-1.1%	-13.9%	3.7%	-20.9%
Cc1ccc(C(=O)Nc2ccc(C(=O)N/N=C/c3c[nH]c4ccccc34)cc2)cc1	-10.0%	6.6%	10.7%	12.6µM*	5.3%	14.1µM*[quencher]
O=C1c2cccc3c(O)ccc(c23)C(=O)N1Cc1ccccc1	1.7%	11.2µM*	8.7%	u	-2.6%	u	RGS12 GoLoco inh-2=11.2µM*
COC(=O)c1ccc(NC(=O)CSc2ccccn2)cc1	0.2%	12.6µM*	-3.8%	u	9.5%	-12.9%	RGS12 GoLoco inh-2=u
CC1=CC(=O)c2ccccc2C1=O	-0.1%	4.9%	u	5.01µM*	0.7%	7.08µM*[quencher]
COc1ccccc1N1C(=O)C=C(Sc2nc(C)cc(C)n2)C1=O	16.7%	1.41µM*	u	u	6.4%	-20.7%	RGS12 GoLoco inh-2=u

Source: PubChem
